# Source: PubChem BioAssay
# Active and inactive are the calls of the source. Unless noted, how the calls were made is not given here.
# Columns and labels:
# [1] = A549 cell viability effects, profiling panel, calcein-AM fluorescence, 48 h, basal (AID 1162); details: higher = more signal; further: test concentration not given here
# [2] = adipocyte viability effects, profiling panel, cell-based, 3T3-L1 adipocytes, calcein-AM fluorescence, 48 h, basal (AID 1163); details: 3T3-L1 adipocytes viability, higher = more signal; further: test concentration not given here
# [3] = HepG2 cell viability effects, profiling panel, calcein-AM fluorescence, 48 h, basal (AID 1164); details: higher = more signal; further: test concentration not given here
# [4] = MM1S cell viability effects, profiling panel, calcein-AM fluorescence, 48 h, basal (AID 1165); details: higher = more signal;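 further: viability of MM1S multiple myeloma cells under basal unstimulated conditions; test concentration not given here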
# [5] = basal RPMI8226 viability, no added stimulus, profiling panel, cell-based, calcein-AM fluorescence, 48 h, PK04 Diversity Set (AID 1166); details: RPMI8226 myeloma viability, higher = more signal;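 further: cells grown under basal conditions without added stimulus; test concentration not given here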
# [6] = basal HepG2 mitochondrial membrane potential changes, profiling panel, cell-based, JC-1 fluorescence, 24 h, 100 nL compound (AID 1167); details: higher = more signal; further: test concentration not given here
# [7] = basal 3T3-L1 adipocyte mitochondrial potential changes, profiling panel, cell-based, JC-1 fluorescence, 3T3-L1 adipocytes, 24 h, 100 nL compound (AID 1168); details: JC-1 mitochondrial fluorescence, higher = more signal, called active from +8 up or from −8 down; further: test concentration not given here
# [8] = basal RPMI8226 mitochondrial membrane potential changes, profiling panel, cell-based, JC-1 fluorescence, 24 h, 100 nL compound (AID 1169); details: RPMI8226 myeloma, JC-1 mitochondrial potential fluorescence, higher = more signal; further: test concentration not given here
# [9] = basal MM1S mitochondrial membrane potential changes, profiling panel, cell-based, JC-1 fluorescence, 24 h, 100 nL compound (AID 1170); details: higher = more signal; further: test concentration not given here
# [10] = A549 lung cancer cell viability effects, profiling panel, resazurin fluorescence, 24 h, PK04 Diversity Set (AID 1171); details: higher = more signal, called active from +8 up or from −8 down; further: test concentration not given here
# [11] = HepG2 liver cancer cell viability effects, profiling panel, resazurin fluorescence, 24 h, PK04 Diversity Set (AID 1172); details: higher = more signal; further: test concentration not given here
# [12] = basal S. cerevisiae growth modulation, no modifier, primary screen, OD600, strain BY4716, 24 h, basal condition (AID 1173); details: OD600, 24 h, higher = more signal, called active from +8 up or from −8 down
# [13] = MM1S myeloma cell viability, profiling panel, resazurin fluorescence, basal, 24 h, PK04 Diversity Set (AID 1174); details: higher = more signal, called active from +8 up or from −8 down;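 further: MM1S multiple myeloma cell line; test concentration not given here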
# [14] = molecular target: Dihydroorotate dehydrogenase (quinone), mitochondrial (Plasmodium falciparum (isolate 3D7)) (UniProt Q08210); test: PfDHODH enzyme inhibitors, primary screen, biochemical, C-terminal His tag, absorbance 600 nm (AID 1175); details: DCIP absorbance 600 nm, higher = more signal, called active from +8 up or from −8 down;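 further: recombinant parasite enzyme with a five histidine tag at its C terminus; test concentration not given here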
# [15] = P. aeruginosa biofilm formation inhibitors, primary screen, strain PAO1, LB-PBS medium, absorbance 600 nm (AID 1176); further: test concentration not given here; details: P. aeruginosa PAO1 growth/biofilm, A600, 12 h; higher = more signal
# [16] = S. cerevisiae RM11-1a growth modifiers, primary screen, strain RM11-1a, OD600, basal, 24 h (AID 1177); details: OD600, 24 h, higher = more signal, called active from +8 up or from −8 down;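 further: cultures grown under basal conditions with no added stressor; test concentration not given here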
# [17] = E. coli acrAB mutant growth effects, primary screen, E. coli filamentation inducers, strain DRC39, OD650, 24 h (AID 1178); details: higher = more signal, called active from +8 up or from −8 down;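 further: growth measured as culture turbidity by optical density at 650 nm; test concentration not given here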
# [18] = E. coli acrAB mutant growth effects, primary screen, E. coli filamentation inducers, strain DRC39, OD650, 48 h (AID 1179);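 further: screen aims at cell division blockers that make cells filament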; details: E. coli DRC39 delta-acrAB growth, higher = more signal, called active from +8 up or from −8 down
# [19] = RPMI8226 myeloma cell viability, profiling panel, resazurin fluorescence, basal, 24 h, PK04 Diversity Set (AID 1180); details: higher = more signal;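 further: RPMI8826 multiple myeloma cell line at 5000 cells per well; test concentration not given here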
# [20] = molecular target: E3 ubiquitin-protein ligase XIAP (Homo sapiens) (UniProt P98170); test: XIAP binders, primary screen, biophysical, small-molecule microarray, fluorescence 635 nm (AID 1181); details: small-molecule microarray binding, higher = more signal;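 further: score merges 667 nm emission and signal to noise over triplicate slides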
# Chain of E3 ubiquitin-protein ligase XIAP (Homo sapiens) (P98170 whole entry, looked up): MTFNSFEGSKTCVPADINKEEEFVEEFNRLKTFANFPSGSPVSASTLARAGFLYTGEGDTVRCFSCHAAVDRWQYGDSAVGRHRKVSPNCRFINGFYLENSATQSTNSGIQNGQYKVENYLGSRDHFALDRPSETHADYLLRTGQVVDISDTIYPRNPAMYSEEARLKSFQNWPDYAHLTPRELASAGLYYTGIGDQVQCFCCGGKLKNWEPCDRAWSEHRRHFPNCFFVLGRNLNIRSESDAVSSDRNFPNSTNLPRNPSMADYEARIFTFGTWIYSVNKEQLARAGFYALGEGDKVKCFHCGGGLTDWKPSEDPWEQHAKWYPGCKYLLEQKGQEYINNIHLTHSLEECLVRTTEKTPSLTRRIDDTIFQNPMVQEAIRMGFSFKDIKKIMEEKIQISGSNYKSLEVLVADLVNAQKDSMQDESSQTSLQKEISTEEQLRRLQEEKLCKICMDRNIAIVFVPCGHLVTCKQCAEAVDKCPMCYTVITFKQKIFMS
# Chain of Dihydroorotate dehydrogenase (quinone), mitochondrial (Plasmodium falciparum (isolate 3D7)) (Q08210 whole entry, looked up): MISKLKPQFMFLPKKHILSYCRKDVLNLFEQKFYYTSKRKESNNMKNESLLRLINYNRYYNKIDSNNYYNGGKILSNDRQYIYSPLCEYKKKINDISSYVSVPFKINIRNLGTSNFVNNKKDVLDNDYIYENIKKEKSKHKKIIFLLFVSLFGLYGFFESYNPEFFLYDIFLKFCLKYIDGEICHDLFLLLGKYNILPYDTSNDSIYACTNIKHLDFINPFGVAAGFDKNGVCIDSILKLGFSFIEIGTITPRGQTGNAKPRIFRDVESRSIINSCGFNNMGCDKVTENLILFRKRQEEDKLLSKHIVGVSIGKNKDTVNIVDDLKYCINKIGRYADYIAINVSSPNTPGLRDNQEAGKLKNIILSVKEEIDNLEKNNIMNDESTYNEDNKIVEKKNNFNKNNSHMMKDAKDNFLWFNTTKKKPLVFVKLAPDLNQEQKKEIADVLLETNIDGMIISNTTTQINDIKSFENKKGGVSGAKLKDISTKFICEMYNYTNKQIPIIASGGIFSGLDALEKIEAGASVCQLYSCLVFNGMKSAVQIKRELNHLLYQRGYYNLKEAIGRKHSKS
SMILES,z-score [1],z-score [2],z-score [3],z-score [4],z-score [5],z-score [6],z-score [7],z-score [8],z-score [9],z-score [10],z-score [11],z-score [12],z-score [13],composite z-score [14],z-score [15],z-score [16],z-score [17],z-score [18],z-score [19],composite z-score [20]
COC(=O)[C@@]1(Cc2ccc(F)cc2)[C@@H]2[C@@H](CC(=O)[C@H]2CC(=O)C(=O)N(C)C)CN1C(=O)c1ccccc1,-0.294,-1.19,0.27,-0.886,-1.73,1.65,-0.554 (inactive),-0.00425,-1.92,-2 (inactive),-2.11,1.52 (inactive),-1.4 (inactive),-0.363 (inactive),0.784 (inactive),0.438 (inactive),-0.287 (inactive),-0.13 (inactive),-2.97,0.0253
COc1ccc(C(=O)Nc2cccc(CN3C(=O)[C@]4(O[C@H](CCO)[C@@H]([Si](C)(C)c5ccc(OC)cc5)[C@@H]4C)c4ccccc43)c2)cc1,-4.13,-0.564,-4.73,-2.78,-4.35,-2.23,-1.37 (inactive),-0.73,-1.96,-6.33 (inactive),-6.28,-3.7 (inactive),-9.11 (active),0.255 (inactive),1.01 (inactive),4.05 (inactive),0.127 (inactive),-0.903 (inactive),-6.27,0.0847
CC(C)[C@@H](CO)NC(=O)[C@H]1[C@@H](c2ccccc2)N(c2ccccc2)O[C@@H]1C,0.407,-0.159,0.319,0.714,0.285,0.324,0.392 (inactive),0.354,-1.11,0.959 (inactive),0.872,-2.53 (inactive),0.751 (inactive),-0.857 (inactive),0.0573 (inactive),1.2 (inactive),-0.323 (inactive),0.506 (inactive),0.566,-0.0999
COC(=O)[C@@]1(Cc2ccc(OC)cc2)[C@H]2c3cc(C(=O)N4CCCC4)n(Cc4ccc(OC)c(OC)c4)c3C[C@H]2CN1C(=O)c1ccccc1,-0.25,0.525,-1.05,-0.128,-0.808,4,0.0331 (inactive),-0.16,-0.602,1.21 (inactive),0.277,1.66 (inactive),-0.994 (inactive),-0.245 (inactive),0.259 (inactive),0.744 (inactive),-0.333 (inactive),-0.888 (inactive),-0.636,-0.0541
C=CC[C@@]1(C(=O)NCc2ccccc2)N=C(c2ccc(OCCCO)cc2)O[C@@H]1c1ccccc1N=[N+]=[N-],-0.586,0.117,0.317,-1.48,-1.26,-0.827,0.693 (inactive),-1,-0.85,-0.307 (inactive),-0.453,0.669 (inactive),-2.2 (inactive),1.92 (inactive),1.16 (inactive),2.07 (inactive),0.335 (inactive),-0.899 (inactive),-0.829,0.0736
COCCCNC(=O)[C@@]1(Cc2ccccc2)N=C(c2ccc(OCCCO)cc2)O[C@H]1c1ccccc1,-0.736,-0.493,-0.104,-1.03,-0.856,0.00935,0.425 (inactive),-1.11,-0.314,1.57 (inactive),0.625,-1.05 (inactive),-0.0938 (inactive),0.282 (inactive),0.19 (inactive),-0.82 (inactive),0.385 (inactive),-0.456 (inactive),0.297,-0.0376
O=C1c2ccccc2[C@@]2(Cc3ccccc3N(CC(F)(F)F)C2=O)[C@H](c2ccc(CO)cc2)N1Cc1ccccc1Cl,0.609,0.889,-0.0395,-0.354,-0.936,-0.0535,-0.483 (inactive),-0.131,0.165,-0.142 (inactive),0.0685,0.386 (inactive),0.192 (inactive),-22.2 (active),0.848 (inactive),-0.399 (inactive),0.424 (inactive),-0.411 (inactive),0.638,0.176
C=CCOC(=O)[C@H]1[C@@H]2C(=O)O[C@@H](c3ccccc3)[C@@H](c3ccccc3)N2[C@@H](c2ccc(OCCOC(=O)[C@H]3C[C@H]4C(=O)N[C@@H](CC(C)C)C(=O)N4[C@H]3c3ccc(O)cc3)cc2)[C@]12C(=O)Nc1ccc(I)cc12,0.709,-0.212,1.8,-2.02,0.0851,-0.626,-0.804 (inactive),-0.418,-0.859,0.0559 (inactive),-0.598,-0.838 (inactive),-0.491 (inactive),-1.72 (inactive),0.379 (inactive),0.919 (inactive),-0.267 (inactive),0.276 (inactive),-0.385,0.109
COCCOC(=O)N1C(=O)[C@@]2(c3ccccc31)[C@H](c1ccc(O)cc1)N1[C@H](c3ccccc3)[C@H](c3ccccc3)OC(=O)[C@H]1[C@@H]2C(=O)NC[C@H](O)c1ccccc1,0.205,1.15,0.311,-0.534,-1.99,-1.02,-0.184 (inactive),0.266,-0.142,-1.1 (inactive),-0.796,0.861 (inactive),-0.397 (inactive),0.873 (inactive),0.173 (inactive),0.957 (inactive),-1.12 (inactive),-1.29 (inactive),-0.199,0.201
